Targets with a hit are over-represented here; the source holds about 7,900 in all. About 0.6% of all pairs of compound and target were hits.
Experiments:
Assay in all cases: log2 fold change, soluble protein after heating vs DMSO (PISA); higher = thermal stabilisation; K562 cells, 10 uM, 30 min; active = over 0.2 and 3.5 SD of the protein, either way, in both replicates (recomputed)
[1] = compound: NC(=O)Nc1cc(-c2cccc(F)c2)sc1C(=O)N[C@H]1CCCNC1
In short: (§1)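 K562 cells (2×10^6 cells/mL) were treated with 10 μM compound for 30 min, and aliquots were heated for 3 min over 48°C-58°C. Pooled aliquots were extracted in PBS with 0.5% NP-40 at 4°C, and the supernatant after 21,000xg for 90 min was measured by TMTpro 16plex LC-MS/MS with channel sums equalised. Reported thermal stability, relative to control samples and from duplicates, is a log2 fold change.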

[2] = compound: NC(=O)c1cnc(N[C@@H]2CCCC[C@@H]2N)nc1Nc1cccc(-n2nccn2)c1
In short: as §1

[3] = compound: NC1(c2ccc(-c3nc4ccn5c(=O)[nH]nc5c4cc3-c3ccccc3)cc2)CCC1
In short: as §1

[4] = compound: NCC(=O)Nc1ccc(-n2nc(C(F)(F)F)cc2-c2ccc3c(ccc4ccccc43)c2)cc1
In short: as §1

[5] = compound: Nc1ccccc1NC(=O)c1ccc(CNC(=O)OCc2cccnc2)cc1 [entinostat]
In short: as §1

[6] = compound: O=C(CCCCCCC(=O)Nc1ccccc1)NO [vorinostat]
In short: as §1

[7] = compound: O=C(CCCCCCNC(=O)c1cnc(N(c2ccccc2)c2ccccc2Cl)nc1)NO [citarinostat]
In short: as §1

[8] = compound: O=C(O)c1ccc2c(c1)nc(Nc1cccc(Cl)c1)c1ccncc12 [silmitasertib]
In short: as §1

[9] = compound: O=C1NC(=O)C(c2cnc3ccccn23)=C1c1cn2c3c(cc(F)cc13)CN(C(=O)N1CCCCC1)CC2
In short: as §1

[10] = compound: c1cc(OCCN2CCCCC2)cc(-c2n[nH]c3ccc(-c4nnc[nH]4)cc23)c1
In short: as §1

Measured: log2 fold change

RPL38 (UniProt P63173)
inactive: [1] -0.005 | [2] 0.022 | [3] 0.09 | [4] 0.024 | [5] -0.022 | [6] 0.002 | [7] -0.003 | [8] -0.008 | [9] 0 | [10] -0.094

RAB8B (UniProt Q92930)
inactive: [1] 0.203 | [2] 0.017 | [3] -0.053 | [4] 0.2 | [5] 0.116 | [6] 0.073 | [7] 0.03 | [8] -0.049 | [9] -0.013 | [10] 0.093

RNF167 (UniProt Q9H6Y7)
inactive: [1] 0.015 | [2] -0.062 | [3] -0.278 | [4] -0.03 | [5] -0.032 | [6] 0.014 | [8] 0.095 | [9] -0.028

SKP1 (UniProt P63208)
UniProt P63208, sequence (P63208 whole entry, looked up): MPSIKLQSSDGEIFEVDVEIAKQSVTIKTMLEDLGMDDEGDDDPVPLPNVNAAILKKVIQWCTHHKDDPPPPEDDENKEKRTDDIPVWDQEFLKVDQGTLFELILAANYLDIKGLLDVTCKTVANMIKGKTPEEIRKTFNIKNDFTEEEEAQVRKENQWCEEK
inactive: [1] 0.015 | [2] 0.011 | [3] 0.034 | [4] 0.047 | [5] 0.037 | [6] 0.16 | [7] -0.003 | [8] 0 | [9] 0.008 | [10] 0.01

RNF14 (UniProt Q9UBS8)
UniProt Q9UBS8, sequence (Q9UBS8 whole entry, looked up): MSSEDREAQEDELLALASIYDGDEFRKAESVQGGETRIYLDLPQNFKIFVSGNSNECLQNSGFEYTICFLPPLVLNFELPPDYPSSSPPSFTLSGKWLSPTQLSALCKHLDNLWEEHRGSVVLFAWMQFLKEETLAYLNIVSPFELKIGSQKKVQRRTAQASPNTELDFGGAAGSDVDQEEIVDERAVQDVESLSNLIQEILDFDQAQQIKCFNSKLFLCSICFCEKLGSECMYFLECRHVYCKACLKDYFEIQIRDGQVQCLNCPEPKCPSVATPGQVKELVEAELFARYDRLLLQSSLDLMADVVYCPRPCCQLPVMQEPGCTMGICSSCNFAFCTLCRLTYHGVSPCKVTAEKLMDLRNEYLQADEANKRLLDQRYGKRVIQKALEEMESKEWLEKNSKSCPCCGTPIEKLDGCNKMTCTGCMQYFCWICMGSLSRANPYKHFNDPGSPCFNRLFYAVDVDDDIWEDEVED
inactive: [1] -0.016 | [2] -0.054 | [3] -0.157 | [4] 0.008 | [5] 0.037 | [6] 0.021 | [7] -0.006 | [8] 0.003 | [9] -0.127 | [10] -0.007

RPS5 (UniProt P46782)
inactive: [1] 0.035 | [2] 0.105 | [3] 0.153 | [4] 0.133 | [5] -0.043 | [6] 0 | [7] -0.052 | [8] -0.07 | [9] 0.094 | [10] -0.12

RPA1 (UniProt P27694)
UniProt P27694, sequence (P27694 whole entry, looked up): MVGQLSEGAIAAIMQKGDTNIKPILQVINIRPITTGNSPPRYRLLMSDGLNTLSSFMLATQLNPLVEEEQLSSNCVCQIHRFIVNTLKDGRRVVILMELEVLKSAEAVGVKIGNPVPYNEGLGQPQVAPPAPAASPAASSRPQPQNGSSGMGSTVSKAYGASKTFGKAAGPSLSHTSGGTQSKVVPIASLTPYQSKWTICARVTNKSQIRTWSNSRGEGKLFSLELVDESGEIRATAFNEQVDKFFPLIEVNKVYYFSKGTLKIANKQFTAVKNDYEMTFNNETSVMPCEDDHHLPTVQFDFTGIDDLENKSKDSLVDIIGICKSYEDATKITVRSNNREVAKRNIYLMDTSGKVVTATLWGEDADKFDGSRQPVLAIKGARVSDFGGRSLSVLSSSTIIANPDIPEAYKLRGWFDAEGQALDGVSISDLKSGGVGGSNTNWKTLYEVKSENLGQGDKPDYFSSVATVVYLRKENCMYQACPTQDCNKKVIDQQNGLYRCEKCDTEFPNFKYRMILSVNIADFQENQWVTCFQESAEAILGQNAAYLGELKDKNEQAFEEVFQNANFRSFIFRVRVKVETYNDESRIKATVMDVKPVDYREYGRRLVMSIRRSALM
inactive: [1] -0.189 | [2] 0.007 | [3] -0.049 | [4] -0.052 | [5] 0.06 | [6] 0.106 | [7] 0.079 | [8] -0.02 | [9] -0.046 | [10] 0.006

SLC12A5 (UniProt Q9H2X9)
inactive: [1] -0.111 | [2] -0.077 | [3] -0.064 | [4] -0.043 | [5] -0.05 | [7] 0.129 | [8] 0.05 | [9] -0.032 | [10] -0.062

RNPEP (UniProt Q9H4A4)
inactive: [1] -0.001 | [2] -0.093 | [3] -0.086 | [4] -0.027 | [5] 0.042 | [6] 0.033 | [7] 0.018 | [8] 0.031 | [9] -0.017 | [10] -0.033

RAD50, A0A494C0Y7
inactive: [1] -0.032 | [2] -0.159 | [3] -0.28 | [4] -0.175 | [5] -0.103 | [6] -0.086 | [7] 0.095 | [8] 0.103 | [10] -0.279

RAB33B (UniProt Q9H082)
UniProt Q9H082, sequence (Q9H082 whole entry, looked up): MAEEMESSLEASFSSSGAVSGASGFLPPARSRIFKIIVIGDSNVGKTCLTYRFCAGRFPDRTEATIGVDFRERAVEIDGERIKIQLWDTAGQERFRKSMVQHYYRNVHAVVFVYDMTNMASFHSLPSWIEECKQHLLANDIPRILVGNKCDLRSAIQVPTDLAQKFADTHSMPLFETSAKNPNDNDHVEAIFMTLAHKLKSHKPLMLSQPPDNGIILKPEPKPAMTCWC
inactive: [1] -0.032 | [2] 0.014 | [3] 0.037 | [4] -0.019 | [5] -0.035 | [6] -0.021 | [7] -0.016 | [8] -0.014 | [9] -0.048 | [10] -0.032

RANBP2 (UniProt P49792)
inactive: [1] 0.063 | [2] -0.05 | [3] 0.01 | [4] 0.005 | [5] 0.009 | [6] -0.034 | [7] -0.037 | [8] 0.001 | [9] -0.049 | [10] 0.019

RCOR3 isoform 3 (UniProt Q9P2K3)
inactive: [1] 0.019 | [2] -0.067 | [3] -0.129 | [4] -0.177 | [5] 0.1 | [6] 0.127 | [7] 0.115 | [8] -0.043 | [10] -0.075

RAC3 (UniProt P60763)
inactive: [1] -0.142 | [2] 0.067 | [3] 0.058 | [4] -0.002 | [5] -0.14 | [6] -0.037 | [7] -0.007 | [8] 0.016 | [9] -0.083 | [10] 0.176

SLC19A1 (UniProt P41440)
inactive: [1] 0.1 | [2] 0.157 | [3] 0.036 | [4] 0.007 | [5] -0.017 | [6] 0.057 | [7] 0.02 | [8] -0.013 | [9] 0.207 | [10] -0.033

SACM1L (UniProt Q9NTJ5)
inactive: [1] -0.045 | [2] 0 | [3] -0.102 | [4] -0.083 | [5] 0.016 | [6] 0.006 | [7] 0.044 | [8] 0.034 | [9] -0.068 | [10] -0.017

RRS1 (UniProt Q15050)
UniProt Q15050, sequence (Q15050 whole entry, looked up): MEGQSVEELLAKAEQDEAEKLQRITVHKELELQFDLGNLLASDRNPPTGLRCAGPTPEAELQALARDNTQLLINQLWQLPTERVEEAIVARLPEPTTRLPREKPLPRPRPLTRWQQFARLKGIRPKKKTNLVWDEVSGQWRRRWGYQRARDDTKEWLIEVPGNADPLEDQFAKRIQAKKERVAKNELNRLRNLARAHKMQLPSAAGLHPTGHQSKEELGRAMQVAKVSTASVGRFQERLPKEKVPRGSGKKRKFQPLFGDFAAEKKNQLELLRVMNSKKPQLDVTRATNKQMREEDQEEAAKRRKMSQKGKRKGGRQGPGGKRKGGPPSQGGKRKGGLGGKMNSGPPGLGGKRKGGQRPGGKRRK
inactive: [1] 0.06 | [2] 0.143 | [3] 0.233 | [4] 0.211 | [5] -0.087 | [6] -0.063 | [7] -0.081 | [8] 0.291 | [9] 0.438 | [10] -0.107

SCPEP1 (UniProt Q9HB40)
UniProt Q9HB40, sequence (Q9HB40 whole entry, looked up): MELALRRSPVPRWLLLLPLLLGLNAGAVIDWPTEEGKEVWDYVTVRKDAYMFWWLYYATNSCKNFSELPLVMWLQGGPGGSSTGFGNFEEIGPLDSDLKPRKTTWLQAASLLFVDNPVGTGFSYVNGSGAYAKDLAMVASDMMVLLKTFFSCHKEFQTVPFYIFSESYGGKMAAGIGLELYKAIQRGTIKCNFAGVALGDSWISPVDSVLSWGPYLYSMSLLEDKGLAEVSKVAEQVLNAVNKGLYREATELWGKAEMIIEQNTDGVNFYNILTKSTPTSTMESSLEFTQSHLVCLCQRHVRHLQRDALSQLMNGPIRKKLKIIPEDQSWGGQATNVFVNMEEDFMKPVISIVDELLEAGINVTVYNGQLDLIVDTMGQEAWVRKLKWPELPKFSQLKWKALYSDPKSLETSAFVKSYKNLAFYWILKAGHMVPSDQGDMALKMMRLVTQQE
active: [3] -0.314
inactive: [1] 0.036 | [2] 0.001 | [4] 0.008 | [5] 0.023 | [6] -0.037 | [7] -0.043 | [8] 0.003 | [9] 0.024 | [10] 0.022

RNF26 (UniProt Q9BY78)
inactive: [4] -0.161 | [6] -0.094

RPS19 (UniProt M0R2L9)
inactive: [2] -0.159 | [3] 0.453 | [8] -0.634

SDHAF4 (UniProt Q5VUM1)
UniProt Q5VUM1, sequence (Q5VUM1 whole entry, looked up): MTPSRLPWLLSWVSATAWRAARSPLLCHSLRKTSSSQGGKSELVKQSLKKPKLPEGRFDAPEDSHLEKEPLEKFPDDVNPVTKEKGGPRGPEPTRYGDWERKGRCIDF
inactive: [1] -0.016 | [2] 0.07 | [3] -0.111 | [5] -0.021 | [7] 0.076 | [8] 0.04 | [9] 0.005 | [10] 0.108

SERINC1 (UniProt Q9NRX5)
UniProt Q9NRX5, sequence (Q9NRX5 whole entry, looked up): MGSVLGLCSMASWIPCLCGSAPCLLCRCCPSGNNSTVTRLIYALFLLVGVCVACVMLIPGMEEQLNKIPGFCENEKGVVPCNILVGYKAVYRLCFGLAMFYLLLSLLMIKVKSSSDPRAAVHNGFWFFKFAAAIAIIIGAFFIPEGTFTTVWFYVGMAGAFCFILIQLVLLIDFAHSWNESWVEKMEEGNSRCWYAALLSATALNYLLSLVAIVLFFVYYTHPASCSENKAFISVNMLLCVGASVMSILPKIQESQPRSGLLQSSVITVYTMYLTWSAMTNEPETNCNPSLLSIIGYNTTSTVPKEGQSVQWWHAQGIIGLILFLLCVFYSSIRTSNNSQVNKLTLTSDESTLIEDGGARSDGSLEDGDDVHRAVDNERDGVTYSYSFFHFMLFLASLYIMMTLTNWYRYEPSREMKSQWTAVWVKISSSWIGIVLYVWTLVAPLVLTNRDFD
inactive: [1] -0.061 | [2] -0.241 | [3] 0.004 | [4] -0.174 | [5] -0.009 | [7] 0.088 | [8] 0.197 | [9] 0.032 | [10] 0.022

SDC3 (UniProt O75056)
UniProt O75056, sequence (O75056 whole entry, looked up): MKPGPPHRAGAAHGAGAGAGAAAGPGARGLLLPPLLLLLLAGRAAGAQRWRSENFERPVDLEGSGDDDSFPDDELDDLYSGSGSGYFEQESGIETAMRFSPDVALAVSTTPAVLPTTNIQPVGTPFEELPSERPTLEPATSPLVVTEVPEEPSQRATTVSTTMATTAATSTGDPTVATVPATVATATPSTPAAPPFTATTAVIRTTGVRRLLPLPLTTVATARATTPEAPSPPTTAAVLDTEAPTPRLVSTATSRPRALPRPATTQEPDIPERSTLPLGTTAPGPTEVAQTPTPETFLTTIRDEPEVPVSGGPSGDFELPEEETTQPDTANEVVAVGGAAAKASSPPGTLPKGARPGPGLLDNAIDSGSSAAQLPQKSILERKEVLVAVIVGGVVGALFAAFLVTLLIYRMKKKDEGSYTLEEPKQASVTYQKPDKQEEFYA
inactive: [1] 0.044 | [2] -0.016 | [4] 0.026 | [5] 0.035 | [6] 0.211 | [7] 0.354 | [9] 0.09 | [10] 0.174

RPAIN isoform 8 (UniProt Q86UA6)
inactive: [1] -0.017 | [2] -0.044 | [4] -0.093 | [5] 0.014 | [9] -0.012

SDCBP isoform 2 (UniProt O00560)
UniProt O00560, sequence (O00560 whole entry, looked up): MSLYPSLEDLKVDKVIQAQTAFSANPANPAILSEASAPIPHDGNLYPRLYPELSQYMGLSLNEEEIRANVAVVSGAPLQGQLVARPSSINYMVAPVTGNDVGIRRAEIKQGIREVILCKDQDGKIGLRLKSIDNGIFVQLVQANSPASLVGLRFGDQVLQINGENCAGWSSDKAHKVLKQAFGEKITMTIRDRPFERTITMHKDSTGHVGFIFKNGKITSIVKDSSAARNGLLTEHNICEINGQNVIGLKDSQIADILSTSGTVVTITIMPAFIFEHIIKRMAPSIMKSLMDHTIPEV
inactive: [1] -0.038 | [3] -0.286 | [5] 0.004 | [6] -0.01 | [7] 0.024 | [8] 0.124 | [9] -0.041 | [10] 0.097

RBMY1E (UniProt A6NEQ0)
UniProt A6NEQ0, sequence (A6NEQ0 whole entry, looked up): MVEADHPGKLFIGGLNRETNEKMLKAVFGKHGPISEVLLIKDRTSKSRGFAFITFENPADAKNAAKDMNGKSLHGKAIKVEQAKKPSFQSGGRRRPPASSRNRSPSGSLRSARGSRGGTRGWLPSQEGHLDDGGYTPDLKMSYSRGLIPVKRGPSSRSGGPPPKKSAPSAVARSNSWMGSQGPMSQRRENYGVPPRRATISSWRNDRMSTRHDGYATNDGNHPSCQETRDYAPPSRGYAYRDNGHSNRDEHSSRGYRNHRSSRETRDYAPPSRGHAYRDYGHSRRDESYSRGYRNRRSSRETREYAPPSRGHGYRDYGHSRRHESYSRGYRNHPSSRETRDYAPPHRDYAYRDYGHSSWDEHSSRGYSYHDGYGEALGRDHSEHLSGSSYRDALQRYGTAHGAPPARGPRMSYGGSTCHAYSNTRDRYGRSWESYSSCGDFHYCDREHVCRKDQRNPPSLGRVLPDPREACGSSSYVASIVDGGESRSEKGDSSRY
inactive: [3] -0.246 | [6] 0.07 | [7] 0.063 | [8] -0.156 | [10] -0.081

RAPGEF4 (UniProt Q8WZA2)
inactive: [1] -0.095 | [2] -0.13 | [3] -0.054 | [4] -0.04 | [5] -0.003 | [7] 0.161 | [8] 0.125 | [9] -0.279 | [10] 0.127

RABGAP1L isoform 5 (UniProt Q5R372)
active: [9] -0.315
inactive: [1] -0.246 | [2] -0.094 | [3] -0.021 | [5] -0.051 | [8] 0.106

RPS3 (UniProt E9PJN9)
inactive: [6] 0.2 | [7] 0 | [10] -0.048

SCLT1 (UniProt Q96NL6)
inactive: [1] -0.007 | [3] -0.057 | [4] -0.077 | [5] -0.023 | [6] 0.064 | [8] -0.01

RNF220 isoform 3 (UniProt Q5VTB9)
inactive: [2] 0.115

SCYL3 isoform 2 (UniProt Q8IZE3)
inactive: [2] 0.001 | [3] -0.185 | [4] -0.055 | [6] 0.031 | [7] -0.047 | [8] 0.021 | [9] -0.053 | [10] 0.173

SEMG2 (UniProt Q02383)
inactive: [1] -0.013 | [2] 0.046 | [3] 0.651 | [5] 0.033 | [6] -0.073 | [7] 0.066 | [8] 0.001 | [9] 0.051 | [10] -0.067

RNF41 (UniProt Q9H4P4)
inactive: [2] 0.082 | [7] 0.044 | [10] -0.018

RALGPS2 (UniProt Q86X27)
inactive: [2] 0.258 | [3] -0.08 | [4] 0.175 | [6] 0.074 | [7] 0.219 | [8] 0.089 | [9] 0.34 | [10] -0.153

RNF185 (UniProt Q96GF1)
inactive: [2] -0.022 | [3] -0.072 | [4] -0.139 | [6] -0.28 | [7] -0.135 | [8] 0.001 | [10] 0.072

RPS6KA5 (UniProt O75582)
inactive: [3] -0.138 | [7] -0.101 | [8] 0.045 | [9] -0.088 | [10] 0.092

— the supplement of paper PMC10849652
